Measured values: the supplement of paper PMC10681739

Columns and labels:
ETS1 [1] = molecular target: T1, ETS1 (UniProt P14921); assay: ETS1 binding intensity (PBM fluorescence), ETS1 alone (arbitrary fluorescence units); higher = stronger binding; conditions: ETS1 concentration 1 nM; RUNX1 concentration 0 nM
T1 sequence: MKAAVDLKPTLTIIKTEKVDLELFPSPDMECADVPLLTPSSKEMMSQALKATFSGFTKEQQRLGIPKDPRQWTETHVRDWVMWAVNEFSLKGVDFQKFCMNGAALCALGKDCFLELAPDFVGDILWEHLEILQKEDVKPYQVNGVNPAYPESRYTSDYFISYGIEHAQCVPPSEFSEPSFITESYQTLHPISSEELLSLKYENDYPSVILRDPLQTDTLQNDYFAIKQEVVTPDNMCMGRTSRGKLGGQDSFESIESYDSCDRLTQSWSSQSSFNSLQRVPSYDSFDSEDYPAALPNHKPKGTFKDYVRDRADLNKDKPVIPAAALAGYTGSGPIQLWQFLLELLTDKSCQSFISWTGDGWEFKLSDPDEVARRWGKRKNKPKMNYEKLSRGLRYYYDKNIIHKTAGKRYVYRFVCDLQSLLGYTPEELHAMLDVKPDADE

ETS1 [2] = molecular target: T1, ETS1; assay: ETS1 binding intensity (PBM fluorescence) in presence of RUNX1, normalised to ETS1-only experiment (arbitrary fluorescence units); higher = stronger binding; conditions: ETS1 concentration 1 nM; RUNX1 concentration 25 nM

Sequence	ETS1 binding intensity (ETS1 [1])	ETS1 binding intensity (ETS1 [2])
TCTCTCTACGGAAGCTGGTAGGGCTGTGGGTGCTTC	729	810
GGGGCAGGAAACAGCGTCCTGCGCGGGTAGCCCCTG	775	918
TCAGGAAGTGGTGTGACCAGCATGTGAACCGCGGCA	681	1110
GTCGTCAGCGTCTTCCTGTCAGCGGTCGGCAGAGCC	706	562
CTGCAGACAGGAGGATGTGGGCTTGCGCGCAAACAG	675	745
GTGCAGGCAATGAGGATGTTGTGGGGGAGACAGGGA	746	732
CTGAAGGCTGGGGAGGAAGTGACCGCCCTCATATGC	2120	2330
GGAGCGGCGGAAGGGAGCTTGCGGCGGGAGGCTGAA	423	485
GCGCAAGGCGCTTCCTCCCCCGCAGCGCGAGCCCCA	477	435
CAGTCTCCTTCCGCGTCACCTCTGTGACCGCTGTGC	414	583
CTGTTCTCATCCGCCCGCTCTGAGTCACCCACACCT	465	441
GCCACCGTATTTCCGCGTTTTTCGCGGTAGGCGGGA	465	576
TAAATAGGAAGTCAGAGTTTACTGCCGAACCCACAG	616	523
GACGCTCTCTTCCTGTCTTTGTGGCTCCAGAAAGGC	830	630
GCACGCGCCGGGCGGAACCCACAGGCCTGGAAGCGA	537	803
ACTTCCAGGAAGCCCCATAGTCCAGAAACCCACACA	493	402
CTGTCAGGATGTTGGCTTGTGAGCCCACAATCCTCT	413	451
TGATGCAGGAAGGGGTGGAGTCACCACAGGAGGTAG	827	952
CAAAGGGGAACGAGGAAACCGCCAGGGGCGGGGCGG	485	475
TTGAAAAGGAAGTTCATTTGTACTGAGGTGGTTTTA	602	698
AGCACAGGTTCCCAGGAAATGTGGGTTGAACAAGGC	1250	1250
TATGACCAGGGGAGGGAAGTGACCACAGCATATCAC	466	823
TAACGCGAGAACTTCCTGCGGGCCACGCCCTCTTTC	571	462
GGGAGGAAGTGTGAAGGGACTTTTGTGGTGAGTGAT	549	910

Sequence	ETS1 binding intensity (ETS1 [1])	ETS1 binding intensity (ETS1 [2])
GTGCGGAAGCGCGCCAAGGCACGTGACCGCTTCTGT	381	475
CTCTTCTCAGGAAGGGGCTGTGGGATGTAGGATTCC	638	610
CCATTTCCTGATTCTAATGTTCATCAACCACTTTTG	504	397
CCGCCCACTTCCGTGTGGCCGCCGATTGGTTTTGCC	491	516
GGGCAGGTGCGGATGCCGAGGAGAGTGGTCACCTCG	449	435
CCATGAGGAGGGAGGAAATAGTGGTACGAGGGCTGC	1040	1040
AGTTTCTCCAGGAAGCGCTGAGGTTTTCTCAGAAGT	763	1160
AGGGAAGCGGCGGCGGAAGCCCCGCAGGAGGCCGGC	806	932
AATTGTCAATGGCAGGAAGCCACCACATGAAGAGAT	1290	1650
AGCGGGAGGAAGTGCTGCAGTAGCCACAGCAGCCTG	534	737
GCACCGTGGCACTTCCGCGAGCGCCGCAGGCCCTGC	461	360
AGCACGTCCCCCTTCTTCCTCCCGCAGAGGGCCTGC	454	461
GCTTTGCAGTTTCCTCTGTGGAACACCACACACAGT	418	494
TGTGCTTTGTAGTGAGGATGTGGGTGCCTGCCTCAC	797	1010
GGCGGAACTTGTGCGTACGCTGGAAAACCGCTGGGG	385	545
GGTCCAGGAAGACGTCAAGGGCTTGGTTTTGTAAAC	505	448
GTCCTCCAGGAAGCCCGCGCTAACCACCGTGCCTTT	420	688
ATCAAAGAACGGATATTGCTGTGACACCGCGGGGAC	1380	1560
GCCGTGAGAAACATCCTGCCTAACCACCTGACTACA	618	678
GCCCCTCTTCCTGACTCACACAACCGCCTCTAGTCT	457	330
TCCTAGCCATTTCCTATCCACCCTGTGGCTAATTTG	437	476
GGAGGAAGAGAGGAAACGGGGGCGGCCGCAGCTTCT	836	1070
TGAATCATCCTGAGTTACCCGTTCTGTAACCGCCCC	490	517
GAGGTTGGGAAGTTCTTCCTTTGGTCTGACCACAGT	453	596

Sequence	ETS1 binding intensity (ETS1 [1])	ETS1 binding intensity (ETS1 [2])
ACACCGCTCAGGAAGACAAAGCCACACCTCACACCG	457	356
TGTTTGTTTCCGAAGATTAGCCAGCCTGCGGTAGAG	437	605
TGGGGTTTCCTGGGGAGAAACTTAGCCCTACCACAC	527	485
GACGGGATGTAGGTTTTCAGCCGTGGCCACAGGAGA	496	559
ATGTGCGTGTGCACAGGAAAACCACTGCCAGTATTT	756	789
CTCAGAGCTGCGGAAACTACAACTCCCACAAGGCTG	738	633
CACCCAAGGATATGCTTTTTTTTGGCAAGCCACATC	430	451
ACGCCGCGCATCCGCGCTTTACGGCGGCCGCAAAAT	405	563
GACTGAGATTTCCTGCCAGCAACCACATGGCTTGTC	512	577
TGCGCCAGCCTTCCTGTCGTGGTCACCGGTGGCAGC	446	400
GCTTTGCAGTTTCCTCTATGGAACACCACACACAGT	621	499
CCGGGAGGGACGGAGGATGTGTGGTTCTGTCTCCTT	673	553
AGGGAGACCGGGCCGGATTGCGGGGAGTGAGCAGGT	543	360
ACCAAACGTCACATCCGCGGTGCTGCTGTAATCCCA	470	389
CAGCAAGCGTCCAGGAAGTGTGTGGGGGAGGTGTGG	2010	1920
GGCTTGATTGAACGAGGATGTGGTTCTTGGGTGGGA	686	1770
TTTCCAGAGGATGTAGCTTCTGCGGGAGAGCTTCAA	546	584
GTCTTGTACCCTAGAGGATGTGGTAGCCCTAAATAA	1060	2290
GAAGTGATGTTAGACGGATGTGGGTGGTGCCTCCGG	1620	2790
CTCCGGGAACAGCGGAAAAGGGACCGCATGAACCTC	900	1470
CGGCGCTCGCGGAAGTGCCGCGGTGCCTGCTCTGCA	796	759
CGCCGGACGTAGTGACGTAGCGCGCAGCCGCAGCGG	442	476
CTCCTGAGGAAGTAGTTACAGACACCACAGCGGAGG	511	491
